Test results reported in ChEMBL document CHEMBL1201862, “PubChem BioAssay data set” (2004).

Assay: M. tuberculosis growth inhibition, dose response, 7H9 media, purified and synthesized compounds, set 6 (AID 504897); call rule not given here
Format: functional

| SMILES | IC90 |
| --- | --- |
| COC(=O)c1ccc(CNc2c(N3CCCC3)c(=O)c2=O)cc1 | > 100 µM (active) |
| CCCc1cc(C(N)=S)ccn1 | > 100 µM (active) |
| NC(=O)c1cnccn1 | > 100 µM (active) |
| Cc1[nH]c2ccccc2c1C(=O)COC(=O)c1ccc([N+](=O)[O-])s1 | > 67.8 µM (active) |
| O=C(CSc1ccccn1)NC1CCCCC1 | > 100 µM (active) |
